36 molecules from PubChem BioAssay can be followed below.

Unmarked numbers belong to inactive results.

The nature of this test: basal S. cerevisiae growth modulation, no modifier, primary screen, OD600, strain BY4716, 24 h, basal condition (AID 1173). The note with it: OD600, 24 h, higher = more signal, called active from +8 up or from −8 down.
Take `O=C1C2C=CC(C(O)Cc3ccccc3)N(n3cnnc3)C2C(=O)N1Cc1ccccc1` (stereo unspecified): the z-score was 0.341. With `Cc1ccc(S[C@]2(C(=O)NCCCN(C)C)CC(=O)N(Cc3ccccc3C(F)(F)F)[C@@H]2c2ccc(CO)cc2)cc1`, the z-score was -0.362. Turning to `COc1cc(C(O)C2C=CC3C(=O)NC(=O)C3N2Nc2ccccn2)cc(OC)c1OC` (stereo unspecified), the z-score is 0.979.

Consider `C=CCNC(=O)[C@H]1[C@@H]2C(=O)O[C@@H](c3ccccc3)[C@@H](c3ccccc3)N2[C@@H](c2ccccc2OCCO)[C@]12C(=O)Nc1ccc(C#CCC(C(=O)OC)C(=O)OC)cc12`, for which the z-score is 2.25. As for `COCCOC(=O)N1C(=O)[C@@]2(c3cc(C#CCNC(N)=O)ccc31)[C@H](C(=O)N1CCN(c3ncccn3)CC1)[C@H]1C(=O)O[C@H](c3ccccc3)[C@H](c3ccccc3)N1[C@@H]2c1ccc(OCCO)cc1`, the figure is 1.51; as for `CCOC(=O)C[C@H]1[C@H](OC(=O)c2ccc(C(=O)c3ccccc3)cc2)[C@@H](NC(=O)c2ccc3ccccc3c2)c2cc(OCCCO)ccc2N1C(=O)Cc1ccc(OC)cc1`, -0.291.

Regarding `C[C@H]1NC(=O)[C@@]23C(=O)N[C@@H](Cc4ccccc4)C2[C@H](C)[C@@]2(C)O[C@H]2C3/C=C/C/C=C\CNC(=O)[C@@H]2CCCN2C1=O` (stereo partly specified), the z-score is -0.704. Turning to `C=C(CCCC)/C(=C/C[C@@H](OC(=O)c1ccncc1)c1ccc(OCCO)cc1)c1cc(C(=O)OC)ccc1OC`, the z-score is 1.1. As to `CN1C(=O)C2C=CC(C(O)c3ccc([N+](=O)[O-])cc3)N(N3CCCCC3)C2C1=O` (stereo unspecified), the z-score is 0.217.

Turning to `CC(C)C(=C=CC[C@H](O)c1ccc(OCCO)cc1)CCO`, the z-score is -1.87. `C[C@H]1C2[C@H](Cc3ccccc3)NC(=O)[C@]23C(=O)N[C@H](Cc2ccccc2)C(=O)N2CCC[C@H]2C(=O)NC/C=C\C/C=C/C3[C@@H]2O[C@]12C` (stereo partly specified): the z-score was -1.96. As for `CN(C)CCCCCCNC(=O)[C@H]1C[C@H]2C(=O)N[C@@H](CCCCN)C(=O)N2[C@H]1c1cccc(OCCO)c1`, the figure is -1.69.

Turning to `C=CCC(OC(C)=O)[C@@H]1[C@@H](N(Cc2cc3ccccc3o2)C(=O)c2cccc3ccccc23)c2cc(OCCCO)ccc2N1C(=O)c1ccc(-c2ccccc2)cc1` (stereo partly specified), the z-score is -0.356. In the case of `COC(=O)[C@@]1(Cc2ccc(OC)cc2)[C@H]2c3cc(C(=O)N4CCCC4)n(Cc4ccc(O)c(OC)c4)c3C[C@H]2CN1C(=O)c1ccccc1`, the z-score is 1.19. As to `COC(=O)[C@@]1(Cc2ccc(OC)cc2)[C@H]2c3cc(C(=O)N4CCCC4)n(Cc4ccc(C)c(F)c4F)c3C[C@H]2CN1C(=O)c1ccccc1`, the z-score is 1.9. As for `C=CCOC(=O)[C@H]1[C@@H]2C(=O)O[C@@H](c3ccccc3)[C@@H](c3ccccc3)N2[C@@H](c2ccc(OCCOC(=O)[C@@H]3C[C@@H]4C(=O)N[C@@H](CCCCNC(C)=O)C(=O)N4[C@@H]3c3ccc(O)cc3)cc2)[C@]12C(=O)Nc1ccccc12`, the figure is 0.857.

Take `COC(=O)[C@@]1(Cc2ccc(OC)cc2)[C@H]2c3cc(C(=O)N(C)C)n(Cc4ccc(S(C)(=O)=O)cc4)c3C[C@H]2CN1C(=O)c1ccccc1`: the z-score is 0.0274.

Turning to `CC(C)=CCN[C@H](CO)c1ccccc1`, the z-score is -6.22. Regarding `COC(=O)[C@@]1(Cc2ccc(F)cc2)[C@H]2c3cc(C(=O)N4CCCC4)n(Cc4ccc(S(C)(=O)=O)cc4)c3C[C@H]2CN1C(=O)c1ccccc1`, the z-score was 1.01. Regarding `COc1ccc(C#Cc2ccc3c(c2)[C@]2(C(=O)N3)[C@H](C(=O)Nc3nc4ccccc4s3)[C@H]3C(=O)O[C@H](c4ccccc4)[C@H](c4ccccc4)N3[C@@H]2c2ccc(O)cc2)cc1`, the z-score is 0.0338. Regarding `[N-]=[N+]=Nc1ccccc1[C@H]1OC(c2ccc(OCCCO)cc2)=N[C@@]1(CCS(=O)(=O)c1ccccc1)C(N)=O`, the z-score was -1.06. Turning to `CC(C)c1ccc(NN2C(C(O)c3ccc(B(O)O)cc3)C=CC3C(=O)N(c4ccccc4)C(=O)C32)cc1` (stereo unspecified), the z-score is 0.278. As for `COC(=O)[C@@]1(Cc2ccc(F)cc2)[C@H]2c3cc(C(=O)N(C)C)n(Cc4ccccc4)c3C[C@H]2CN1C(=O)c1ccccc1`, the z-score was 1.98. Consider `[N-]=[N+]=Nc1ccccc1[C@@H]1OC(c2ccc(OCCCO)cc2)=N[C@]1(Cc1ccccc1)C(=O)N1CCOCC1`, for which the z-score was -0.294. Under `CN(C)C(=O)[C@]1(Cc2ccccc2N=[N+]=[N-])N=C(c2ccc(OCCCO)cc2)O[C@@H]1c1ccccc1N=[N+]=[N-]` stands -1.57. `CC(C)NC(=O)[C@@]1(c2ccc([N+](=O)[O-])cc2)CC(=O)N(C2CCCCC2)[C@@H]1c1ccc(CO)cc1I`: the z-score was -0.148.

In the case of `COCCOC(=O)N1C(=O)[C@@]2(c3cc(C#Cc4ccc(OC)cc4)ccc31)[C@H](c1ccc(OCCO)cc1)N1[C@H](c3ccccc3)[C@H](c3ccccc3)OC(=O)[C@H]1[C@@H]2C(=O)N1CCN(c2ncccn2)CC1`, the z-score is 3.4.

In the case of `CCC[C@@H]1C[C@@]1(CCC)[C@@H](NC(=O)c1ccccc1)c1cccc(Cl)c1`, the z-score was 1.74.

On to `[N-]=[N+]=Nc1ccccc1[C@H]1OC(c2ccc(OCCCO)cc2)=N[C@@]1(CCS(=O)(=O)c1ccccc1)C(=O)NCC(O)CO` (stereo partly specified), for which the z-score is -0.484. For the molecule `O=C1N[C@@H](Cc2ccccc2)C(=O)N2[C@@H]1C[C@@H](C(=O)O)[C@H]2c1cccc(OCCO)c1`, the z-score is 0.165. Take `COc1ccc([Si](C)(C)[C@@H]2[C@@H](CC(=O)N3CCC[C@H]3CO)O[C@]3(C(=O)N(c4ccccc4)c4ccccc43)[C@H]2C)cc1`: the z-score was -1.39.

For the molecule `CC(C)N1C(=O)C[C@@](C(=O)NCC(F)(F)F)(c2ccc([N+](=O)[O-])cc2)[C@H]1c1ccc(CO)cc1`, the z-score is -0.957. For the molecule `CN1C(=O)C2C=CC(C(O)C#Cc3ccccc3)N(N3CCCCC3)C2C1=O` (stereo unspecified), the z-score was -0.375. For the molecule `C=C(C)[C@@H]1CC=C(C(O)C2C=CC3C(=O)N(C)C(=O)C3N2Nc2ccccc2)CC1` (stereo partly specified), the z-score was 0.773. Turning to `C=CCOC(=O)[C@@H]1[C@H]2C(=O)O[C@H](c3ccccc3)[C@H](c3ccccc3)N2[C@H](c2ccc(OCCOC(=O)[C@@H]3C[C@@H]4C(=O)NCC(=O)N4[C@@H]3c3ccc(O)cc3)cc2)[C@@]12C(=O)Nc1ccc(I)cc12`, the z-score was 0.286.

With `COC(=O)[C@@]1(Cc2ccc(OC)cc2)[C@H]2c3cc(C(=O)N(C)C)n(CCc4ccccn4)c3C[C@H]2CN1C(=O)c1ccccc1`, the z-score is 2.55.
